Reference: PubChem BioAssay AID1159580 (chemical genetic matrix, 2015)
The campaign covered roughly 5,500 compounds. About 2,000 (36%) were called active. Roughly 18% stayed inconclusive and do not appear here. Rule as the data show it: active = normalized growth mostly below about 0.91 (no sharp cut-off); inconclusive = no clear call, values can overlap the other calls; inactive = mostly above about 0.92. The list shows a part of the results.

Experiment: chemical genetic growth profiling, strain panel (AID 1159580);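 also: tested at 20 µM; growth read once vehicle control cultures reached saturation at 30 °C; 1 = growth at the plate median or of vehicle wells; lower values mean less growth of the strain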
Settings: growth OD

Measured: normalized growth

CO[C@H]1C[C@H](O[C@H]2[C@H](C)[C@@H](OC3O[C@H](C)C[C@H](N(C)C)[C@H]3O)[C@@H](C)C[C@]3(CO3)C(=O)[C@H](C)[C@@H](O)[C@@H](C)[C@@H](C)OC(=O)[C@@H]2C)O[C@@H](C)[C@@H]1O (some centres not stated)
inactive: S. cerevisiae deletion strains, locus YJR075W, strain HOC1, hits give low values 1.01 | S. cerevisiae deletion strains, locus YKL009W, strain mrt4, hits give low values 1 | S. cerevisiae deletion strains, locus YKL068W, hits give low values 1 | S. cerevisiae deletion strains, locus YKL085W, strain MDH1 (second series), hits give low values 0.992 | S. cerevisiae deletion strains, locus YKL085W, strain MDH1, hits give low values 0.992 | S. cerevisiae deletion strains, locus YKL160W, strain elf1, hits give low values 1.06 | S. cerevisiae deletion strains, locus YKL190W, strain CNB1, hits give low values 1 | S. cerevisiae deletion strains, locus YKR001C, strain vps1, hits give low values 1.02 | S. cerevisiae deletion strains, locus YKR026C, strain gcn3, hits give low values 1 | S. cerevisiae deletion strains, locus YKR091W, strain srl3, hits give low values 1 | S. cerevisiae deletion strains, locus YLL001W, strain dnm1, hits give low values 1.06 | S. cerevisiae deletion strains, locus YLL026W, hits give low values 1 | S. cerevisiae deletion strains, locus YLL041C, strain sdh2, hits give low values 1 | S. cerevisiae deletion strains, locus YLR027C, strain aat2, hits give low values 1.01 | S. cerevisiae deletion strains, locus YLR039C, strain RIC1, hits give low values 1.03 | S. cerevisiae deletion strains, locus YLR058C, strain SHM2, hits give low values 1.01 | S. cerevisiae deletion strains, locus YLR102C, strain apc9, hits give low values 0.984 | S. cerevisiae deletion strains, locus YLR113W, strain HOG1, hits give low values 0.995 | S. cerevisiae deletion strains, locus YLR221C, strain rsa3, hits give low values 1.03 | S. cerevisiae deletion strains, locus YLR258W, strain gsy2, hits give low values 1.03 | S. cerevisiae deletion strains, locus YLR262C, strain YPT6 (second series), hits give low values 1.02 | S. cerevisiae deletion strains, locus YLR262C, strain YPT6, hits give low values 0.956 | S. cerevisiae deletion strains, locus YLR268W, strain sec22, hits give low values 1.05 | S. cerevisiae deletion strains, locus YLR320W, strain mms22, hits give low values 1.07 | S. cerevisiae deletion strains, locus YLR330W, strain CHS5, hits give low values 1.01 | S. cerevisiae deletion strains, locus YLR342W, strain FKS1 (second series), hits give low values 1.01 | S. cerevisiae deletion strains, locus YLR342W, strain FKS1, hits give low values 1.01 | S. cerevisiae deletion strains, locus YLR357W, strain rsc2, hits give low values 1.05 | S. cerevisiae deletion strains, locus YLR370C, strain arc18, hits give low values 0.991 | S. cerevisiae deletion strains, locus YLR371W, strain rom2, hits give low values 0.985 | S. cerevisiae deletion strains, locus YLR384C, strain iki3, hits give low values 1 | S. cerevisiae deletion strains, locus YLR418C, strain cdc73, hits give low values 1.03 | S. cerevisiae deletion strains, locus YML016C, strain PPZ1, hits give low values 1 | S. cerevisiae deletion strains, locus YML032C, strain rad52, hits give low values 1.01 | S. cerevisiae deletion strains, locus YML120C, strain ndi1, hits give low values 1.02 | S. cerevisiae deletion strains, locus YML124C, strain tub3, hits give low values 1 | S. cerevisiae deletion strains, locus YMR058W, strain fet3, hits give low values 1.01 | S. cerevisiae deletion strains, locus YMR078C, strain ctf18, hits give low values 0.996 | S. cerevisiae deletion strains, locus YMR125W, strain sto1, hits give low values 1.07 | S. cerevisiae deletion strains, locus YMR129W, hits give low values 0.997 | S. cerevisiae deletion strains, locus YMR205C, strain PFK2, hits give low values 1.05 | S. cerevisiae deletion strains, locus YMR223W, strain ubp8, hits give low values 1 | S. cerevisiae deletion strains, locus YMR231W, strain pep5, hits give low values 1 | S. cerevisiae deletion strains, locus YMR263W, strain SAP30, hits give low values 1.02 | S. cerevisiae deletion strains, locus YMR307W, strain GAS1, hits give low values 0.983 | S. cerevisiae deletion strains, locus YNL067W, strain RPL9B, hits give low values 1.02 | S. cerevisiae deletion strains, locus YNL071W, strain lat1, hits give low values 1.01 | S. cerevisiae deletion strains, locus YNL128W, strain TEP1, hits give low values 1.01 | S. cerevisiae deletion strains, locus YNL153C, strain GIM3, hits give low values 1.01 | S. cerevisiae deletion strains, locus YNL183C, strain NPR1, hits give low values 0.962 | S. cerevisiae deletion strains, locus YNL209W, strain ssb2, hits give low values 1.01 | S. cerevisiae deletion strains, locus YNL233W, strain BNI4, hits give low values 1.02 | S. cerevisiae deletion strains, locus YNL248C, strain rpa49, hits give low values 1.09 | S. cerevisiae deletion strains, locus YNL250W, strain rad50, hits give low values 1.01 | S. cerevisiae deletion strains, locus YNL271C, strain bni1, hits give low values 1.01 | S. cerevisiae deletion strains, locus YNL298W, strain CLA4, hits give low values 1.01 | S. cerevisiae deletion strains, locus YNL307C, strain MCK1, hits give low values 0.982 | S. cerevisiae deletion strains, locus YNL322C, strain KRE1 (second series), hits give low values 1.02 | S. cerevisiae deletion strains, locus YNL322C, strain KRE1, hits give low values 1.01 | S. cerevisiae deletion strains, locus YNR049C, strain mso1, hits give low values 0.997 | S. cerevisiae deletion strains, locus YNR052C, strain pop2, hits give low values 0.99 | S. cerevisiae deletion strains, locus YOL006C, strain TOP1, hits give low values 1.03 | S. cerevisiae deletion strains, locus YOL012C, strain htz1 1.14 | S. cerevisiae deletion strains, locus YOL147C, strain pex11, hits give low values 0.996 | S. cerevisiae deletion strains, locus YOR001W, strain rrp6, hits give low values 0.974 | S. cerevisiae deletion strains, locus YOR061W, strain CKA2, hits give low values 1 | S. cerevisiae deletion strains, locus YOR069W, strain VPS5, hits give low values 1.01 | S. cerevisiae deletion strains, locus YOR070C, strain gyp1, hits give low values 0.999 | S. cerevisiae deletion strains, locus YOR080W, strain dia2, hits give low values 0.988 | S. cerevisiae deletion strains, locus YOR083W, strain WHI5, hits give low values 1.07 | S. cerevisiae deletion strains, locus YOR106W, strain vam3, hits give low values 1.08 | S. cerevisiae deletion strains, locus YOR136W, strain idh2, hits give low values 1.01 | S. cerevisiae deletion strains, locus YOR144C, strain elg1, hits give low values 1 | S. cerevisiae deletion strains, locus YOR184W, strain ser1, hits give low values 1.01 | S. cerevisiae deletion strains, locus YOR231W, strain MKK1, hits give low values 1 | S. cerevisiae deletion strains, locus YOR265W, strain rbl2, hits give low values 1 | S. cerevisiae deletion strains, locus YOR270C, strain vph1, hits give low values 1.03 | S. cerevisiae deletion strains, locus YOR290C, strain snf2, hits give low values 1.03 | S. cerevisiae deletion strains, locus YOR316C, strain cot1, hits give low values 0.985 | S. cerevisiae deletion strains, locus YPL051W, strain arl3, hits give low values 1.04 | S. cerevisiae deletion strains, locus YPL055C, strain LGE1, hits give low values 1.05 | S. cerevisiae deletion strains, locus YPL078C, strain atp4, hits give low values 1.06 | S. cerevisiae deletion strains, locus YPL106C, strain sse1, hits give low values 1.03 | S. cerevisiae deletion strains, locus YPL240C, strain hsp82, hits give low values 1 | S. cerevisiae deletion strains, locus YPL241C, strain CIN2, hits give low values 1 | S. cerevisiae deletion strains, locus YPL256C, strain CLN2, hits give low values 0.982 | S. cerevisiae deletion strains, locus YPR119W, strain clb2, hits give low values 0.99 | S. cerevisiae deletion strains, locus YPR141C, strain kar3, hits give low values 1.01 | S. cerevisiae deletion strains, locus YPR163C, strain tif3, hits give low values 0.989 | S. cerevisiae deletion strains, locus YPR167C, strain met16, hits give low values 1 | S. cerevisiae deletion strains, strain wtn01, hits give low values 1.03 | S. cerevisiae strains, strain wild type, hits give low values 1
